Screening results: PubChem, Broad Institute
NOMO-1 viab: STK33 inhibitor candidate reducing NOMO-1 cell viability; AID 2330; inhibition, % (concentration not given with the values); NOMO-1 AML viability, CellTiter-Glo luminescence, 72 h; actives 7.5% (n = 37,000); in the data active = inhibition above about 80%; inconclusive = no clear call, values can overlap the other calls
STK33 kin inh: blocks human STK33 kinase activity | actives 0.44% (n = 27,000) | Q9BYT3 | AID 2322 | ADP-Glo luminescence, MBP substrate | inhibition, % at 12.5 µM; in the data active = inhibition above about 20%; inconclusive = no clear call, values can overlap the other calls
Target sequence (Q9BYT3 whole entry, looked up): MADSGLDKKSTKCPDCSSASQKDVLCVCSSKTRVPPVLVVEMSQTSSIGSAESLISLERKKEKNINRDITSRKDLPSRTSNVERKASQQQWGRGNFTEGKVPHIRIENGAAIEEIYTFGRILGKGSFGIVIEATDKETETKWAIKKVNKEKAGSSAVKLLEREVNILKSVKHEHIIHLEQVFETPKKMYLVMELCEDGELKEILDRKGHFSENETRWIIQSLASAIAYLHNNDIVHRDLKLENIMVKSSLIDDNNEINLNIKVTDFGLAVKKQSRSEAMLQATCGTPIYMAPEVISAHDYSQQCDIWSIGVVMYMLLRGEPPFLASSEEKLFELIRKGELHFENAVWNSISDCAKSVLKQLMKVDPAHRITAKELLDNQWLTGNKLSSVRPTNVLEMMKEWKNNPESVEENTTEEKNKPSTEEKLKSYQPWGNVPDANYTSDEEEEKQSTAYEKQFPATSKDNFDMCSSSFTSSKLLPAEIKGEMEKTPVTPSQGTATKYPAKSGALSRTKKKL
PD-1 reversal: activators reversing PD-1 mediated T-cell inhibition; activation, % (no concentration beside the values); primary human CD4 T cells, PD-L1 beads, CellTiter-Glo 96 h; 29,000 tested, under 10 active; AID 2316; call rule not given here;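 also: 0% = median vehicle wells and 100% = positive control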
* hit, by the source's call; ? = inconclusive; · = no result shown. Only a selection was taken, and hits are over-represented in it overall.

SMILES	NOMO-1 viab	STK33 kin inh	PD-1 reversal
COc1ccc(NC(=O)Nc2cccc3c2O[C@H](CN(C)Cc2ccc(Oc4ccccc4)cc2)[C@H](C)CN([C@@H](C)CO)C3=O)cc1	112.6*	·	-3.8
COc1ccc(-c2csc3ncnc(SCc4c(C)noc4C)c23)cc1	?	3.1	-3.2
CCCCOc1cc(C(=O)NCCN(CC)CC)c2ccccc2n1	-9.1	-0.1	·
C[C@@H]1CN([C@@H](C)CO)C(=O)Cc2cc(NC(=O)Nc3ccc(C(F)(F)F)cc3)ccc2O[C@@H]1CN(C)C(=O)Nc1cccc2ccccc12	82.5*	-3.7	-1.5
CCc1cc(-c2n[nH]c(C(=O)O)c2-c2nc(C)cs2)c(O)cc1O	7.8	-3.8	-0.9
C=CC1(C)C=C2CCC3C(C)(C)C(O[C@@H]4O[C@@H](CO)[C@H](O)[C@H]4O)CCC3(C)C2CC1O[C@@H]1O[C@H](CO)[C@@H](O)[C@H](O)[C@H]1O (stereo not given in full)	·	0.9	·
O=C1CC(c2ccccc2)Oc2cc(O)cc(O)c21 (stereo not given)	10.0	0.4	-2.3
C[C@@H]1CN([C@H](C)CO)C(=O)Cc2cc(NC(=O)Nc3ccc(C(F)(F)F)cc3)ccc2O[C@@H]1CN(C)Cc1ccc2c(c1)OCO2	115.0*	1.0	-9.0
Cc1c(Br)c([N+](=O)[O-])nn1CC(=O)Nc1sc2c(c1C#N)CCC2	11.1	-1.9	-2.0
COc1cccc(S(=O)(=O)NCc2ccc(C(=O)Nc3ccc(Cl)cc3)cc2)c1	16.7	2.2	-0.9
C[C@@H]1CN([C@H](C)CO)C(=O)c2cccc(NC(=O)Nc3ccc(C(F)(F)F)cc3)c2O[C@H]1CN(C)C(=O)NC1CCCCC1	74.8	·	-6.7
C[C@@H]1CN([C@H](C)CO)C(=O)Cc2cc(NC(=O)CCN3CCOCC3)ccc2O[C@@H]1CN(C)Cc1ccc(C(=O)Nc2ccccc2N)cc1	37.8	·	-0.2
C[C@@H]1CN([C@H](C)CO)C(=O)Cc2cc(NC(=O)Cc3cn(C)c4ccccc34)ccc2O[C@@H]1CN(C)Cc1ccccc1	107.3*	0.7	-2.9
CC(C)(C)c1ccc(C(=O)C(C#N)=C2SCCCS2)cc1	109.5*	·	-0.7
CC(=O)COc1cc(OCC(C)=O)c2c(C)cc(=O)oc2c1	24.0	-2.9	·
C[C@@H]1CCCCO[C@@H](CN(C)CC2CCCCC2)[C@@H](C)CN([C@H](C)CO)C(=O)c2cc(NC(=O)Nc3ccc(F)cc3)ccc2O1	115.3*	0.7	-2.9
Cc1cc(C)c(C)c(S(=O)(=O)NCc2ccc(C(=O)Nc3ccncc3)cc2)c1C	102.8*	-7.4	-9.5
COc1ccc(/C=C/C(=O)O[C@@H]2[C@@H](O)[C@@H](O)[C@H](O[C@@H]3C=C(CO)[C@H]4[C@H](O[C@@H]5O[C@H](CO)[C@@H](O)[C@H](O)[C@H]5O)OC=C[C@H]43)O[C@H]2C)cc1	-0.9	1.4	1.6
C[C@H](CO)N1C[C@H](C)[C@H](CN(C)C(=O)Nc2ccccc2)Oc2ccc(NC(=O)Nc3ccc(C(F)(F)F)cc3)cc2CC1=O	92.1*	·	·
CC(C)NC(=O)N(C)C[C@H]1OCCCC[C@@H](C)Oc2ccc(NC(=O)Cc3ccccc3)cc2C(=O)N([C@H](C)CO)C[C@@H]1C	-6.4	-0.4	·
Cc1ccc(S(=O)(=O)Nc2ccc3c(c2)CC(=O)N([C@H](C)CO)C[C@@H](C)[C@@H](CN(C)Cc2ccc(C(=O)O)cc2)O3)cc1	-15.8	0.9	0.7
C[C@@H]1CN([C@H](C)CO)C(=O)c2cccc(NC(=O)Nc3ccccc3)c2O[C@@H]1CN(C)CC1CCCCC1	10.7	·	1.0
COC(=O)C(CC#Cc1ccc2c(c1)[C@]1(C(=O)N2)[C@H](C(=O)N2CCN(c3ncccn3)CC2)[C@H]2C(=O)O[C@H](c3ccccc3)[C@H](c3ccccc3)N2[C@@H]1c1ccc(O)cc1)C(=O)OC	·	6.4	·
C[C@H](CO)N1C[C@H](C)[C@H](CN(C)Cc2ccc3c(c2)OCO3)Oc2ccc(NS(=O)(=O)c3ccc(Cl)cc3)cc2CC1=O	12.7	1.0	2.9
CC(C)c1ccc(N2C=Nc3ccc(C(C)C)cc3C2)cc1	114.6*	·	-1.6
SMILES	NOMO-1 viab	STK33 kin inh	PD-1 reversal
COC(=O)c1ccccc1NC(=O)COc1cccc(Cl)c1Cl	-0.7	3.3	·
C[C@H]1CN([C@@H](C)CO)C(=O)c2cc(NC(=O)Cc3ccccc3)ccc2O[C@@H]1CN(C)Cc1ccc2c(c1)OCO2	10.3	0.6	-0.9
C[C@@H]1CN([C@@H](C)CO)C(=O)Cc2cc(NS(C)(=O)=O)ccc2O[C@@H]1CN(C)Cc1ccc(Cl)c(Cl)c1	6.4	1.6	-3.3
C[C@H]1CN([C@@H](C)CO)C(=O)c2cc(NC(=O)Nc3ccc(C(F)(F)F)cc3)ccc2O[C@H]1CN(C)Cc1ccccc1	102.6*	-1.1	-3.0
O=c1cc(-c2ccccc2)nc2cc(-c3ccccc3)[nH]n12	106.9*	10.0	-1.7
C[C@H](CO)N1C[C@H](C)[C@H](CN(C)Cc2ccc(C(=O)Nc3ccccc3N)cc2)Oc2ccc(NS(=O)(=O)c3cccs3)cc2CC1=O	127.6*	·	-5.8
C[C@H](CO)N1C[C@H](C)[C@H](CN(C)Cc2ccc3c(c2)OCO3)Oc2ccc(NC(=O)Cc3ccccc3)cc2C1=O	108.7*	·	-2.0
COc1ccc(C(=O)CSc2nnc(-c3ccccc3O)n2C)cc1	17.5	-1.0	0.3
C[C@H]1CN([C@@H](C)CO)C(=O)c2cc(NS(=O)(=O)c3cccs3)ccc2O[C@@H]1CN(C)Cc1ccc(C(=O)Nc2ccccc2N)cc1	-20.4	·	-0.8
O=C1O[C@H](c2ccccc2)[C@H](c2ccccc2)N2[C@H]1[C@@H](C(=O)N1CCN(c3ncccn3)CC1)[C@]1(C(=O)Nc3ccc(C#CC4=CCCCC4)cc31)[C@H]2c1ccccc1OCCO	·	8.1	·
